Experimental data reported in the supplement of paper PMC6411743.
± gives the standard deviation of the averaged measurements. Of roughly 6,500 targets only a part is listed; those with the largest changes were picked by preference.

Compound: Nc1ncnc2c1ncn2[C@@H]1O[C@H](COP(=O)(O)OP(=O)(O)OP(=O)(O)O)[C@@H](O)[C@H]1O [adenosine triphosphate]
Assay: NP40-soluble protein abundance relative to vehicle (solubility fold change) (ratio); higher = more soluble protein in presence of ATP
In short: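 Across three independent experiments, values are fold changes against the detergent-processed vehicle for each replicate, based on vsn-normalised intensities. The samples were Jurkat crude lysate treated with eight concentrations (0.1 to 10 mM) for 10 min at room temperature and then 3 min at 37 °C. Lysate was solubilised with 0.8% NP40 and benzonase, ultracentrifuged, and the supernatant analysed by TMT-labelled LC-MS/MS.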

Sequence of UniProt Q9HCM7 (Q9HCM7 whole entry): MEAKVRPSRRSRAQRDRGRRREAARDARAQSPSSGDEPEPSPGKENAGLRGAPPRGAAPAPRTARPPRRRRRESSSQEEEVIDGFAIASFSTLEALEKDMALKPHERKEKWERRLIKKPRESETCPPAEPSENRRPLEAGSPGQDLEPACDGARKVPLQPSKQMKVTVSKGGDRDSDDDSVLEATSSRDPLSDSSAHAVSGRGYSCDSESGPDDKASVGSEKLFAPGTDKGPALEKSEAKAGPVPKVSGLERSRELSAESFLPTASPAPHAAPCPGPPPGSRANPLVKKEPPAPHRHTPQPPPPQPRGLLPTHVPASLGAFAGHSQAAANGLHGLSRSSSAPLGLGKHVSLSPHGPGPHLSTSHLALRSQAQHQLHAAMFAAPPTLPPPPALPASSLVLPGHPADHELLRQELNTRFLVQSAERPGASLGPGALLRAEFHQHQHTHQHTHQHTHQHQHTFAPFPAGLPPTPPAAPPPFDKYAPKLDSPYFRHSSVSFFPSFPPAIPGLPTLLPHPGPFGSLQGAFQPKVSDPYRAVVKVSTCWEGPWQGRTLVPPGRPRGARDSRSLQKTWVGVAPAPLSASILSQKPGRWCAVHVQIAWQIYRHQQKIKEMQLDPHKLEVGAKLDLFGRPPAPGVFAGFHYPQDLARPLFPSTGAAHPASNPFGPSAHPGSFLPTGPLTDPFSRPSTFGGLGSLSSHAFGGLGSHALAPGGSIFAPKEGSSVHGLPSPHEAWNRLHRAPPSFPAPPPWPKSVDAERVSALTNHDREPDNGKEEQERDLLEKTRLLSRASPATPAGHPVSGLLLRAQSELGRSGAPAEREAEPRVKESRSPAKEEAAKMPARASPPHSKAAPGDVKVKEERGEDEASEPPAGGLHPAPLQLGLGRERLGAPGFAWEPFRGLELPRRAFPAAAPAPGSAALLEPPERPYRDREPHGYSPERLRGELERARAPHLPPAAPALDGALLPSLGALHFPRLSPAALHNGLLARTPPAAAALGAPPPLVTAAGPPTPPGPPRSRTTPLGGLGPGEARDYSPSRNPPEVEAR
Sequence of UniProt Q9H6W3 (Q9H6W3 whole entry): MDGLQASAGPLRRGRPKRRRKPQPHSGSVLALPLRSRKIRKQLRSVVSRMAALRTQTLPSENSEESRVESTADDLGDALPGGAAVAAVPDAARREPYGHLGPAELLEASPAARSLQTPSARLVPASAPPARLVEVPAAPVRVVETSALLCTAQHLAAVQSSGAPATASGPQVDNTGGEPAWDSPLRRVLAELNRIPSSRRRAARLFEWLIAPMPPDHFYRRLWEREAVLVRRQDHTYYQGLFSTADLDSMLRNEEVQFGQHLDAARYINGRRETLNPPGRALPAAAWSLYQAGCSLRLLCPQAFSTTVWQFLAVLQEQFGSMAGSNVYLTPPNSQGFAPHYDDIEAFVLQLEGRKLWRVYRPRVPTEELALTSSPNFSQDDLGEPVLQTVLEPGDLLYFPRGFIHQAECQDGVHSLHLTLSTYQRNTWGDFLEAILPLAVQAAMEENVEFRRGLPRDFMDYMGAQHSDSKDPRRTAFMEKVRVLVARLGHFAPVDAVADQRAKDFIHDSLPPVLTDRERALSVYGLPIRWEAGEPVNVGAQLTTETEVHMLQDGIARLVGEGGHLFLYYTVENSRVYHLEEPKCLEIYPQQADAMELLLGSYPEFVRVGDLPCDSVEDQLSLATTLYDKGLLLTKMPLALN
Sequence of UniProt Q96KM6 (Q96KM6 whole entry): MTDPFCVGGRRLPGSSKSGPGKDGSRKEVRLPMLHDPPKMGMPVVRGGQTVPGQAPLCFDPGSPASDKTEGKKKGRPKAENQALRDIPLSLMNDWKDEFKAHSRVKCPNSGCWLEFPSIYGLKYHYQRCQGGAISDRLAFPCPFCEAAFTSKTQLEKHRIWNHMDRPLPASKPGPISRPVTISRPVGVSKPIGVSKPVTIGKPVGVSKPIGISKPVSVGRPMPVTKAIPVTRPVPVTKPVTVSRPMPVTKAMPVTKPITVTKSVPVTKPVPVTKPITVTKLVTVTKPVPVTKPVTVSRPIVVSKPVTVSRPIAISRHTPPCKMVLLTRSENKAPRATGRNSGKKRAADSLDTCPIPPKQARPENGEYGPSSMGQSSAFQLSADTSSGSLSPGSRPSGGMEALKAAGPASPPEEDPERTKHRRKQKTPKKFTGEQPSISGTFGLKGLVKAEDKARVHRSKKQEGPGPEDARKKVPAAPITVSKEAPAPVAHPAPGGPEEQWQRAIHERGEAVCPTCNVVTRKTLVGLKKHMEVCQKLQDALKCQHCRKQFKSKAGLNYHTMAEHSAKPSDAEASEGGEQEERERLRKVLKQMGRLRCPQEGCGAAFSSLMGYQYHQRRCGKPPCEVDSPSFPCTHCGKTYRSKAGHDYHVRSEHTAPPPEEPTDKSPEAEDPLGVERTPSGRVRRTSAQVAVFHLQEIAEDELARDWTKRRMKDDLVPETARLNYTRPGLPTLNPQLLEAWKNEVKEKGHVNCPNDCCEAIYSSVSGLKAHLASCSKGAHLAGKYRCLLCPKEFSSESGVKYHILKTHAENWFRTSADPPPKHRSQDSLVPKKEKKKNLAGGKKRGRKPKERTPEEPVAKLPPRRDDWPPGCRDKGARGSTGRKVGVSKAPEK
Sequence of UniProt Q9HD20 (Q9HD20 whole entry): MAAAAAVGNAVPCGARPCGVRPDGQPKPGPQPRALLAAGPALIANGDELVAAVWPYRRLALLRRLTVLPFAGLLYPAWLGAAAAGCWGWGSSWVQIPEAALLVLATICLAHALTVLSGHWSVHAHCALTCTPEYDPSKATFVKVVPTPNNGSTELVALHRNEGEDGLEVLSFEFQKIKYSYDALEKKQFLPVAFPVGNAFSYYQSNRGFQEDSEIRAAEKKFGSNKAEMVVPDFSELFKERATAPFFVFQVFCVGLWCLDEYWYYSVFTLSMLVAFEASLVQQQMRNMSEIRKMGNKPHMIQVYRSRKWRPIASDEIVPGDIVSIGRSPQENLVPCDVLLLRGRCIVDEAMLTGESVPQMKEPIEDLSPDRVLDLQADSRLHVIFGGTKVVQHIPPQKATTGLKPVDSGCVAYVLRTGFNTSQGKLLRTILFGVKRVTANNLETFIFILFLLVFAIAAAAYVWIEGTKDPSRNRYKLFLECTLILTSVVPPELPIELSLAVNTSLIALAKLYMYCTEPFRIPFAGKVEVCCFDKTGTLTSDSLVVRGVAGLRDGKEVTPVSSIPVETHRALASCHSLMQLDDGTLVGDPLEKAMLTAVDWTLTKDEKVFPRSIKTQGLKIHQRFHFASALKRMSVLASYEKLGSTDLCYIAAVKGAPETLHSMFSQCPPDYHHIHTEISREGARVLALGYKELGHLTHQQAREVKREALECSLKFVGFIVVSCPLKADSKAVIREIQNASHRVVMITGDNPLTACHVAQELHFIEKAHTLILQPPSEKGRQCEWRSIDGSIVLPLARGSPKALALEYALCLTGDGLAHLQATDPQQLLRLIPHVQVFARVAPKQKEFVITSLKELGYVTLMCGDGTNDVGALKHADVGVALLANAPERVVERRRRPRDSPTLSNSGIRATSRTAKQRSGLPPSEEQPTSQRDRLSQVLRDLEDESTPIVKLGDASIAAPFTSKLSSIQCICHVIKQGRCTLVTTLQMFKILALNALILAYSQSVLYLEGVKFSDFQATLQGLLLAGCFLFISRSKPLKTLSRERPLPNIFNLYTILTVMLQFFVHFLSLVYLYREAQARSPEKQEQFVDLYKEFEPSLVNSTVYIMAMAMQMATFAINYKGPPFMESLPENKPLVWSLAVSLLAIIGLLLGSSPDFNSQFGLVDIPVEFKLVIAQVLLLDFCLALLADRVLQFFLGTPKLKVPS
Sequence of UniProt Q9UBK8 (Q9UBK8 whole entry): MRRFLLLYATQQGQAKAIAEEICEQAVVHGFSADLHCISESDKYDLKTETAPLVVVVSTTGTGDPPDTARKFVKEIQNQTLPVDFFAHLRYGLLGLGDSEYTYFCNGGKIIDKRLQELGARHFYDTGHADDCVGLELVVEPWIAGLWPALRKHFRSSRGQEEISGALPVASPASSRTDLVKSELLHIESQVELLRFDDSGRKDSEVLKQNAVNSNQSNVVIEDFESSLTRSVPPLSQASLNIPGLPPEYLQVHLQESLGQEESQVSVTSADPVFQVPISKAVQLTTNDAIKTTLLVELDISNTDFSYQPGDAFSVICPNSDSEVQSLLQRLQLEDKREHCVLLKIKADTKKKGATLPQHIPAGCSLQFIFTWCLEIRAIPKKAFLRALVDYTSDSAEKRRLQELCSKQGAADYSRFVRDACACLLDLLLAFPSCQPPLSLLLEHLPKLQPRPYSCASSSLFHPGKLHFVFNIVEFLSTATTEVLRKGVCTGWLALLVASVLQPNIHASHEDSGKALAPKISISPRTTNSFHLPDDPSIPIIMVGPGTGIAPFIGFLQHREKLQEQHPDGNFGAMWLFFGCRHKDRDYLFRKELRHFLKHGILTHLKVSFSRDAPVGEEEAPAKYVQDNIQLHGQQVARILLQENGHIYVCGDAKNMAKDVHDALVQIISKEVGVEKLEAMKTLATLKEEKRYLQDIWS
Sequence of UniProt Q9HC36 (Q9HC36 whole entry): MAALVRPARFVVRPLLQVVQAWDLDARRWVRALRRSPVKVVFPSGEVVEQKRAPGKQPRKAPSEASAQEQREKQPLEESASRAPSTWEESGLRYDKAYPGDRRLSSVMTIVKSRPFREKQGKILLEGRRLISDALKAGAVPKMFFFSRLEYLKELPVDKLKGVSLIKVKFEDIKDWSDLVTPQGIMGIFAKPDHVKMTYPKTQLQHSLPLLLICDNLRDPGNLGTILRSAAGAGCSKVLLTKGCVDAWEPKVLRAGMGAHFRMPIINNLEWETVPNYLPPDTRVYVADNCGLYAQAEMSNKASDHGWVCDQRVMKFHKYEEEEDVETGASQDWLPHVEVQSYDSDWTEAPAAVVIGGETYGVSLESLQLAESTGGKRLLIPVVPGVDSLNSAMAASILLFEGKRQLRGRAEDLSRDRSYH

Target	NP40-soluble protein abundance (concentration: 1mM)	NP40-soluble protein abundance (concentration: 2mM)	NP40-soluble protein abundance (concentration: 4mM)	NP40-soluble protein abundance (concentration: 6mM)	NP40-soluble protein abundance (concentration: 8mM)	NP40-soluble protein abundance (concentration: 10mM)
DPCD (UniProt Q9BVM2)	0.965 ± 0.024	1.02 ± 0.045	0.969 ± 0.01	0.933 ± 0.048	0.929 ± 0.069	1.01 ± 0.087
PAFAH2 (UniProt Q99487)	1 ± 0.098	1.01 ± 0.074	0.978 ± 0.053	1 ± 0.27	0.992 ± 0.05	1.02 ± 0.064
ARGLU1 (UniProt Q9NWB6)	1.72 ± 0.14	1.86 ± 0.18	2.03 ± 0.26	2.27 ± 0.22	2.33 ± 0.28	2.44 ± 0.27
ZNF512B (UniProt Q96KM6)	1.01 ± 0.04	1.05 ± 0.02	1.07 ± 0.024	1.12 ± 0.044	1.08 ± 0.03	1.08 ± 0.043
UniProt Q96CN4|Q96CN4-2	0.985 ± 0.035	1.02 ± 0.061	1.13 ± 0.21	1.1 ± 0.084	1 ± 0.034	1.05 ± 0.059
UniProt Q96T23|Q96T23-2	1.48 ± 0.043	1.62 ± 0.071	1.81 ± 0.041	2 ± 0.1	1.96 ± 0.039	2.13 ± 0.11
UniProt Q9H0S4|Q9H0S4-2	1.18 ± 0.12	1.23 ± 0.072	1.44 ± 0.03	1.5 ± 0.09	1.79 ± 0.073	1.99 ± 0.11
UniProt Q96II8|Q96II8-2|Q96II8-4	1.17 ± 0.11	1.21 ± 0.057	1.2 ± 0.035	1.22 ± 0.078	1.17 ± 0.068	1.21 ± 0.034
ARMC1 (UniProt Q9NVT9)	0.913 ± 0.046	0.946 ± 0.018	0.876 ± 0.024	0.866 ± 0.063	0.881 ± 0.035	0.908 ± 0.029
UniProt Q96HN2-2|Q96HN2	0.919 ± 0.042	0.934 ± 0.051	0.898 ± 0.025	0.939 ± 0.052	0.911 ± 0.017	0.934 ± 0.01
UniProt Q9HC36	1.11 ± 0.06	1.29 ± 0.068	1.57 ± 0.13	1.8 ± 0.21	2.03 ± 0.2	2.37 ± 0.32
NCOA5 (UniProt Q9HCD5)	1.09 ± 0.031	1.22 ± 0.056	1.49 ± 0.062	1.85 ± 0.12	2.23 ± 0.12	2.76 ± 0.14
TDP1 (UniProt Q9NUW8)	1.02 ± 0.032	1.02 ± 0.046	0.983 ± 0.063	1 ± 0.069	0.985 ± 0.049	1.01 ± 0.062
UniProt Q96JM3	1.02 ± 0.043	1.02 ± 0.042	1.03 ± 0.048	1.12 ± 0.037	1.1 ± 0.039	1.12 ± 0.025
PECR (UniProt Q9BY49)	0.965 ± 0.093	0.966 ± 0.037	0.994 ± 0.073	0.984 ± 0.076	1.02 ± 0.053	1.05 ± 0.033
NMNAT1 (UniProt Q9HAN9)	1.33 ± 0.36	3.44 ± 2.5	3.91 ± 2.9	4.35 ± 3.5	3.99 ± 2.9	3.99 ± 3
UniProt Q9NYP7|Q9NYP7-2	1.07 ± 0.19	1.05 ± 0.12	1.05 ± 0.14	0.94 ± 0.15	1.09 ± 0.17	1.01 ± 0.056
UniProt Q9H6W3	1.2 ± 0.019	1.25 ± 0.029	1.31 ± 0.063	1.46 ± 0.1	1.54 ± 0.11	1.73 ± 0.093
UniProt Q9HCM7	1.71 ± 0.25	1.84 ± 0.31	2.2 ± 0.52	2.13 ± 0.52	2.62 ± 0.69	2.78 ± 0.79
UniProt Q9UBK8|Q9UBK8-2	0.946 ± 0.042	1.01 ± 0.066	0.941 ± 0.058	0.97 ± 0.068	0.973 ± 0.028	0.978 ± 0.08
UniProt Q96AT9|Q96AT9-2	1.06 ± 0.092	1.07 ± 0.047	1.06 ± 0.075	1.05 ± 0.073	0.991 ± 0.064	0.993 ± 0.048
UniProt Q96AQ6|Q96AQ6-2	0.939 ± 0.053	0.927 ± 0.024	0.924 ± 0.028	0.953 ± 0.017	0.895 ± 0.01	0.9264 ± 0.0053
UniProt Q9H974|Q9H974-4	1.03 ± 0.044	1 ± 0.035	1 ± 0.029	0.996 ± 0.044	1.02 ± 0.016	0.991 ± 0.025
DDX18 (UniProt Q9NVP1)	1.21 ± 0.029	1.3 ± 0.024	1.503 ± 0.0076	1.74 ± 0.035	2.07 ± 0.024	2.36 ± 0.16
UniProt Q96GM8|Q96GM8-2	1.06 ± 0.095	1.22 ± 0.14	1.35 ± 0.12	1.38 ± 0.12	1.53 ± 0.13	1.82 ± 0.32
UniProt Q9NNW7|Q9NNW7-2	1.01 ± 0.04	0.942 ± 0.011	0.983 ± 0.067	0.951 ± 0.02	0.949 ± 0.057	0.958 ± 0.1
TGS1 (UniProt Q96RS0)	0.969 ± 0.087	0.995 ± 0.067	1.03 ± 0.035	1.05 ± 0.054	1.03 ± 0.069	1.1 ± 0.026
UniProt Q9BZ23|Q9BZ23-3|Q9BZ23-4	0.958 ± 0.079	0.995 ± 0.08	0.937 ± 0.054	0.914 ± 0.05	0.882 ± 0.11	0.91 ± 0.05
RPGR (UniProt Q92834)	1.03 ± 0.099	1.08 ± 0.039	1.05 ± 0.036	1.07 ± 0.067	1.067 ± 0.0066	1.05 ± 0.013
ATP13A1 (UniProt Q9HD20)	1.01 ± 0.1	1 ± 0.06	1.01 ± 0.064	0.951 ± 0.086	1 ± 0.041	0.978 ± 0.03
